Compound activity from PubChem.
Sampled rows, rich in hits. Any-hit rate of the full collection: about 7.6%.
Giardia killer = Giardia lamblia killing; AID 540267; Giardia lamblia trophozoite viability; actives 0.15% (n = 340,000); activity change, % at 7.66 µM, hits read low; in the data active = activity change below about -80%; inconclusive = between about -30% and that limit;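 also: parasites exposed to compound for two days anaerobically before the ATP read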
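Viability, read as ATP luminescence: trophozoites at 100 cells/well, compound added, 48 hrs anaerobic at 37 deg C, then 15-30 min room-temperature development before reading.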
BRCA1 expr act = increases BRCA1 expression | actives 1.1% (n = 380,000) | MCF7-BRCA1-FFLuc reporter, luminescence, 48 h; response scale: scaled: vehicle 0%, 10 µM genistein 100% | Potency, µM (series often up to 46.1 µM), usual class: activators; also: nearly all actives have a fitted effect of over 80% in size
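Compounds are tested at multiple concentrations on MCF7 BRCA1-luciferase reporter cells seeded at 2000 per well; after 48 h, a single luminescence end-point is taken and curves fitted to the normalized data.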
p53 reactivation = mutant p53 re-activation in reporter cells; H1299 p53-A138V BP100-luciferase reporter, luminescence, 24 h; Potency, µM (highest dose often 92.2 µM), most hits filed as activators; actives 0.063% (n = 320,000); also: nearly all actives have a fitted effect of over 45% in size
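H1299 (p53-null), stable ts p53-A138V + BP100-Luc; 1000 cells/well, Opti-MEM/10% FBS; cpd 4 pt, 1:5; 24 h, 37 deg C, 5% CO2; detection reagent 10 min RT; luminescence.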
ELG1 repair inh = ELG1-dependent DNA repair inhibition; actives 2.3% (n = 330,000); HEK293T ELG1-luciferase reporter, luminescence, 16 h; DNA damage induced by 5-fluorouridine; Potency, µM (series often up to 46.1 µM), hits mostly inhibitors; also: nearly all actives have a fitted effect of over 55% in size
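Overnight (16 hr) co-exposure of 2,000 cells/well to 5-fluorouridine and compound at 37 °C preceded detection. Luciferase was quantified via ONE-Glo luminescence; loss of signal denotes inhibition.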
Gal4-VP16 FLuc = counter-screen for ROR gamma inhibitors: Gal4-VP16 reporter | Drosophila S2 Gal4-VP16 UAS-luciferase, luminescence, 20 h | Potency, µM (series often up to 53.6 µM), actives largely listed as inhibitors | actives 3.5% (n = 310,000) | AID 2546;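 also: Gal4-VP16 expression switched on by copper sulfate through the metallothionein promoter; nearly all actives have a fitted effect of over 50% in size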
RORg inh = inhibitors of mouse ROR gamma transcriptional activity | P51450 | Drosophila S2 Gal4-RORgamma UAS-luciferase reporter, 20 h | Potency, µM (top dose mostly 53.6 µM), actives largely listed as inhibitors | actives 5.4% (n = 310,000) | AID 2551; also: nearly all actives have a fitted effect of over 60% in size
Target sequence (P51450 whole entry, looked up, the tested form may be a part): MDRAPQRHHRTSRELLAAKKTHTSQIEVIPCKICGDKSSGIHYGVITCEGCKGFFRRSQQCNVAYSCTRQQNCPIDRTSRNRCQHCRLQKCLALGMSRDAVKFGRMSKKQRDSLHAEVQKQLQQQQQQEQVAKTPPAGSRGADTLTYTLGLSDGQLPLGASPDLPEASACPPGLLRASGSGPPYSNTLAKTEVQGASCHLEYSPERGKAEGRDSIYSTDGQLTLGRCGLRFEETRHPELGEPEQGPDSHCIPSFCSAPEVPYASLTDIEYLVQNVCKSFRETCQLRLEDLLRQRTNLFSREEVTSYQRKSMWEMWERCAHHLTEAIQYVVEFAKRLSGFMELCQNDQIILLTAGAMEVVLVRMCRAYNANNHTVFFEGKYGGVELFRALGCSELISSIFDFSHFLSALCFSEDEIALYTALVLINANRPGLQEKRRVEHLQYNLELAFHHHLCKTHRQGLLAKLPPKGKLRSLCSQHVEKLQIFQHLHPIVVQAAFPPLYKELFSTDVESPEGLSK
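Stable Schneider cell line, Gal4 DNA-binding domain fused to ROR gamma, UAS-luciferase. Cmpd 1 hr RT → CuSO4 700 uM final → 20 hr RT → luciferase reagent 10 min → luminescence.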
Of the large screens only hits and unclear results are named; the others gave an inactive call. Unless noted, calls follow the shape of the dose curve; as a rule, active = well fitted curve in the direction sought with a large enough effect; inconclusive = small, poorly fitted or top-dose-only effect, or another doubt; inactive = no such curve, though single readings can be large; an effect the other way counts as inactive or inconclusive.

CCc1nc(SCc2ccc(OC)cc2)n[nH]1	BRCA1 expr act 11µM, p53 reactivation inconclusive, ELG1 repair inh inconclusive
c1ccc(-c2noc(-c3ccc4c(c3)OCO4)n2)nc1	Giardia killer inconclusive, BRCA1 expr act inconclusive, ELG1 repair inh inconclusive, Gal4-VP16 FLuc 3.16µM, RORg inh 3.16µM
COc1ccc(NC(=O)CC2SC(=O)NC2=O)cc1 (configuration not stated)	ELG1 repair inh inconclusive, Gal4-VP16 FLuc 12.6µM, RORg inh 11.2µM
Cc1ccccc1N1C(=O)C2C3CCC(O3)C2C1=O (configuration not stated)	none (no result: p53 reactivation)
Cc1ccccc1OCc1nc2ccccc2n1C	ELG1 repair inh inconclusive, Gal4-VP16 FLuc inconclusive, RORg inh 20µM (no result: p53 reactivation)
COc1cc2oc(=O)cc(-c3ccc(-c4ccc(F)c(Cl)c4)cc3)c2c(OC)c1OC	none
Cc1onc(-c2ccccc2)c1C(=O)NC(=S)NNC(=O)c1ccncc1	Gal4-VP16 FLuc inconclusive, RORg inh inconclusive
C=Cc1ccc(Cn2c(C)c(C(=O)NCc3ccc4c(c3)OCO4)sc2=O)cc1	none (no result: Giardia killer, p53 reactivation, ELG1 repair inh, Gal4-VP16 FLuc, RORg inh)
O=c1cc(-c2ccncc2)oc2ccccc12	ELG1 repair inh 9.2µM
Fc1ccc(CN2CCN(c3ncnc4scc(-c5ccccc5)c34)CC2)cc1	ELG1 repair inh inconclusive
CCn1cnc2c1c(=O)n(CC(=O)NCC(F)(F)F)c(=O)n2Cc1ccccc1	none
CCC(=O)NC(=S)Nc1cccc(Cl)c1N1CCCCC1	p53 reactivation inconclusive, Gal4-VP16 FLuc 5µM, RORg inh 4.5µM
COc1ccccc1NC(=S)NC1CCCCC1	Gal4-VP16 FLuc 20µM, RORg inh 4.47µM
CCCCc1cc2c(cn1)=C(OC(=O)c1cnc3ccccc3n1)C(C)(OC(=O)CC)C(=O)C=2 (configuration not stated)	none
COC(=O)c1c(NC(=O)c2ccco2)sc2c1CC(C)(C)NC2(C)C	ELG1 repair inh 9.2µM
CCOC(=O)N1CCC(NC(=O)c2cc3c(C)nc4ccccc4c3o2)CC1	ELG1 repair inh 13µM
CCCNC1=C(N(C(C)=O)c2cccc(F)c2)C(=O)c2ccccc2C1=O	ELG1 repair inh 4.6µM, Gal4-VP16 FLuc inconclusive, RORg inh inconclusive
CC(C)N1CCN(Cc2ccc3nsnc3c2)CC1CCO (configuration not stated)	none
O=C1C2C(C(=O)N1c1ccc3c(c1)OCO3)C1C=CC2C12CC2 (configuration not stated)	ELG1 repair inh inconclusive
O=C(Nc1cnn(C23CC4CC(CC(C4)C2)C3)c1)c1cnn2cccnc12	BRCA1 expr act inconclusive, p53 reactivation inconclusive, ELG1 repair inh inconclusive
NC(=S)NN=C1CCCCCCCC1	Giardia killer inconclusive (no result: p53 reactivation, ELG1 repair inh, Gal4-VP16 FLuc, RORg inh)
Cc1nn(-c2ccccc2Cl)c(Cl)c1/C=N/Nc1nc2ccccc2s1	Giardia killer inconclusive, ELG1 repair inh inconclusive, Gal4-VP16 FLuc 0.32µM, RORg inh 1µM
CSc1ccccc1NC(=O)CSc1nnc(CNC(=O)c2ccccc2F)n1C	none
C/C(=N\NC(=S)NC(C)C)c1ccc(-n2ccnc2)cc1	Gal4-VP16 FLuc 6.3µM, RORg inh 5.6µM
COc1cc(/C=N/Nc2nc(C)nc3c2cnn3-c2ccccc2)ccc1O	ELG1 repair inh 16µM
COc1ccc(-c2nc(C(=O)Nc3ccc(C(C)=O)cc3)nn2-c2cccc(Cl)c2)cc1	none (no result: Giardia killer, p53 reactivation, ELG1 repair inh, Gal4-VP16 FLuc, RORg inh)
Cc1ccc(NC(=O)NCc2ccc3c(c2)OCO3)cc1C	BRCA1 expr act inconclusive, ELG1 repair inh inconclusive
C[C@@H]1CN([C@@H](C)CO)C(=O)c2cc(NC(=O)c3ccccc3)ccc2O[C@@H](C)CCCCO[C@@H]1CN(C)Cc1ccc(C(F)(F)F)cc1	none (no result: Giardia killer, p53 reactivation, ELG1 repair inh, Gal4-VP16 FLuc, RORg inh)
O=C(Nc1ccc(F)cc1)c1cc(-c2ccccn2)nc2c(Cl)cccc12	RORg inh 13µM
COc1ccc(OC)c(-c2cc(C(=O)NCCc3ccccc3)c3c(-c4ccc(C)cc4)[nH]nc3n2)c1	none (no result: Giardia killer, p53 reactivation, ELG1 repair inh, Gal4-VP16 FLuc, RORg inh)
COc1ccc(-c2nn(-c3ccccc3)cc2/C=N/Nc2ccc3ccccc3n2)cc1OC	ELG1 repair inh 11.6µM, Gal4-VP16 FLuc 5.01µM, RORg inh 1.78µM
CN(C)c1ccc(/C=C/c2ccnc3ccc(Br)cc23)cc1	none (no result: Giardia killer, p53 reactivation, ELG1 repair inh, Gal4-VP16 FLuc, RORg inh)
COC(=O)Nc1ccc(S(=O)(=O)N2CCCc3cccc(O)c32)cc1	ELG1 repair inh 18µM
Cc1ccc(Oc2coc3cc(O)ccc3c2=O)cc1	ELG1 repair inh inconclusive
COc1ccc(C(=O)NC(=S)NNC(=O)c2c(-c3ccccc3)noc2C)cc1OC	ELG1 repair inh inconclusive, Gal4-VP16 FLuc 14µM, RORg inh 4µM
CCOC(=O)CNC(=O)c1sc2ncnc(N3CCc4ccccc4C3)c2c1C	ELG1 repair inh 18µM, Gal4-VP16 FLuc inconclusive, RORg inh inconclusive
CC12CC3OS(=O)OC3CC3C4C(C(OCc5ccccc5)C31)C42 (configuration not stated)	none (no result: Giardia killer, BRCA1 expr act, p53 reactivation, ELG1 repair inh)
c1ccc(C2C3=C(Nc4ncnn42)c2ccccc2CCC3)cc1 (configuration not stated)	Gal4-VP16 FLuc inconclusive, RORg inh 10µM
CC(C)(C)c1ccc(NC(=O)c2ccc(=O)[nH]n2)cc1	BRCA1 expr act inconclusive, p53 reactivation inconclusive, ELG1 repair inh inconclusive
O=C(CCl)Nc1cc(SCC(O)CO)cc([N+](=O)[O-])c1 (configuration not stated)	ELG1 repair inh 3.26µM, Gal4-VP16 FLuc 5.01µM, RORg inh inconclusive
CCCn1c(=O)c(C(=O)NNC(=O)c2ccc(Cl)cc2Cl)c(O)c2ccccc21	none
CC(C)(C)C(=O)NC(NC(=S)Nc1sc2c(c1C#N)CCCC2)C(Cl)(Cl)Cl (configuration not stated)	Gal4-VP16 FLuc inconclusive, RORg inh 10µM
COc1cc([N+](=O)[O-])ccc1NC(=O)CCCOc1cccc(C)c1C	Gal4-VP16 FLuc inconclusive, RORg inh 20µM
CCCC(=O)NC(=S)Nc1cccc(Cl)c1N1CCCCC1	p53 reactivation inconclusive, Gal4-VP16 FLuc 1µM, RORg inh 0.63µM
Cc1ccc(S(=O)(=O)N2CC3(O)CN(C(=O)OC(C)C)N(C(=O)OC(C)C)CC3(OC(=O)NCc3ccccc3)C2)cc1 (configuration not stated)	none (no result: Giardia killer, p53 reactivation, ELG1 repair inh, Gal4-VP16 FLuc, RORg inh)
COc1ccccc1CNCC(=O)Nc1cc(S(=O)(=O)N2CCCCCC2)ccc1Cl	ELG1 repair inh 23µM, RORg inh inconclusive
C=CCCCCCCCCc1nc(SCC(=O)O)n[nH]1	none
CCOC(=O)C1=C(N)N2C(=O)C(C)SC2=C(C(=O)OCC)C1c1ccccc1 (configuration not stated)	Gal4-VP16 FLuc 13µM, RORg inh inconclusive
CC(=O)N(c1ccccc1)C1CCCC1	none
O=[N+]([O-])c1ccc(-c2ccc(/C=N/Nc3nc(N4CCCC4)nc(N4CCCC4)n3)o2)cc1	RORg inh inconclusive
